# ELG1 DNA repair = inhibitors of ELG1-dependent DNA repair in HEK293T cells; hit rate 2.3% among 330,000; AID 504467; HEK293T ELG1-luciferase reporter, luminescence, 16 h; DNA damage induced by 5-fluorouridine; Potency, µM (highest dose often 46.1 µM), without a hit: top-dose activity change, negative = inhibition, most hits filed as inhibitors; further: on the % scale 0 is the no-effect control and ±100 the full control effect; nearly all actives have a fitted effect of over 55% in size
#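 Reporter activity after DNA damage by 5-fluorouridine is monitored. Compound-treated cells incubate 16 hr at 37 °C, then ONE-Glo is added for 30 min before luminescence reading.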
# KB-V1 cytotox = KB-V1 MDR subline cytotoxicity. KB-V1 MDR cells viability, CellTiter-Glo, 72 h. Potency, µM (doses to about 46.1 µM), actives largely listed as cytotoxic. hit rate 3.4% among 400,000. AID 1347076; further: on the % scale 0 is the no-effect control and ±100 the full control effect; nearly all actives have a fitted effect of over 60% in size
#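 Cells of the MDR subline KB-V1 are plated, dosed with compound at multiple concentrations, and incubated 72 h at 37 degrees C; CellTiter-Glo is then added and luminescence read after 10 min.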
# KB-3-1 tox = KB-3-1 parental cell cytotoxicity. KB-3-1 viability, CellTiter-Glo ATP luminescence, 72 h. Potency, µM (highest dose often 46.1 µM), actives largely listed as cytotoxic. hit rate 1.4% among 400,000. AID 1347075; further: on the % scale 0 is the no-effect control and ±100 the full control effect; nearly all actives have a fitted effect of over 60% in size
#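 KB-3-1 cells, DMEM (no phenol red) + 10% FBS; compound by pin transfer, 72 h, 37 °C. Readout: CellTiter-Glo luminescence after 10 min. Data normalized, curve-fitted.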
# SW480 rereplic = DNA re-replication induction in SW480 cells. SW480 DNA re-replication, Hoechst DNA content imaging, 48 h. Potency, µM (top dose mostly 46.1 µM), for the others: top-dose re-replication activation, usual class: activators. hit rate 1.8% among 340,000. AID 624297; further: % of control where 0% means no effect; nearly all actives have a fitted effect of over 55% in size
#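 Treated cells incubate 48 hr (37 C, 5% CO2), are stained 40 min with Hoechst, and nuclear fluorescence is enumerated; a rise in nuclei with high DNA signal marks re-replication.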
# MCF10A rerep = inducers of DNA re-replication in MCF 10A breast cells; MCF 10A DNA re-replication, Hoechst nuclear intensity, 48 h; Potency, µM (series often up to 46.1 µM), for the others: at the highest dose activity, positive = re-replication, most hits filed as activators; hit rate 2.9% among 350,000; AID 624296; further: % of control where 0% means no effect; nearly all actives have a fitted effect of over 50% in size
# Numbers without * were called inactive; i = inactive; u = inconclusive; x = not tested or not shown; ! = not active in a repeat; [ ] = dose if it differs, or a comment. Compounds with a hit are over-represented: about 8.1% of the library has one in this group of screens. The call rests on the fitted dose curve; in most records, active means well fitted curve in the direction sought with a large enough effect; inconclusive means small, poorly fitted or top-dose-only effect, or another doubt; inactive means no such curve, though single readings can be large; an effect the other way counts as inactive or inconclusive. Potency means the concentration at half of the fitted maximal effect.
SMILES,ELG1 DNA repair,KB-V1 cytotox,KB-3-1 tox,SW480 rereplic,MCF10A rerep
C[C@H]1C(c2ccc(F)cc2)=NN(c2ccccc2)[C@@H]1CO,5%,i,i,5.2µM*,10µM*
CCc1nc(SCC(=O)Nc2ccccc2Cl)n[nH]1,5%,i,i,9.2µM*,-5%
Cc1ccc(S(=O)(=O)N2CCCCC2)cc1NC(=O)CSCC(=O)O,11%,i,i,-1%,5%
COc1cccc(CC(=O)Nc2nc(C)cs2)c1,15%,i,i,-5%,1%
CCN1C(=O)S/C(=C/c2ccsc2)C1=O,u,i,i,6%,u
CN(C)c1oc(-c2ccc(OCc3ccccc3)cc2)nc1C#N,u,21µM*,i,-97%,u
O=C1C(NS(=O)(=O)c2ccc(Br)cc2)=C(N2CCCCC2)C(=O)c2ccccc21,-3%,i,i,-2%,1%
O=C(CN1CCc2cc3c(cc2C1)OCCCO3)Nc1ccc(F)cc1,u,u,i,8%,0%
N=c1c(C(=O)NCC2CCCO2)cc2c(=O)n3ccccc3nc2n1Cc1ccccc1 (stereo not drawn),-15%,i,i,2.6µM*,3.7µM*
Cc1ccc(NC(=O)c2ccc(F)cc2)cc1S(=O)(=O)N1CCCCCC1,16µM*,i,i,-11%,u
Cc1ccc(-c2cnn(-c3cccc(C(F)(F)F)c3)c2N)cc1,u,16µM*,i,1%,12%
C=CC[C@@H](CC(=O)OC(C)(C)C)C(=O)OC[C@@H]1CCCN1C(=O)[C@@H](CC=C)CC(=O)N[C@@H](CO)Cc1ccccc1,0%,i,i,-11%,-3%
O=C(CN1CCN(Cc2ccccc2)CC1)Nc1cccc(C(F)(F)F)c1,-1%,16µM*,i,1%,13%
Cc1cc(NC(=O)c2cccs2)n(-c2nc3ccccc3[nH]2)n1,-12%,u,u,4.6µM*,u
O=C(/C=C/c1cccc([N+](=O)[O-])c1)N1CCN(c2ccc(F)cc2)CC1,0%,21µM*,i,17%,1%
Cn1c(NC(=O)c2ccc(F)cc2)nc2ccccc21,u,i,u,u,0%
COc1cccc(CNc2nc3cc(-c4ccc(OC)c(OC)c4)sc3c(=O)n2C)c1,x,i,i,x,x
COc1ccc(NC(=O)CC2CCCCC2)cc1OC,u,i,i,7.3µM*,5.8µM*
Cc1ccc(NC(=O)CSc2nnc(-c3ccccc3C)o2)cc1C,u,i,i,-2%,9%
O=C1C=C(c2ccc(Cl)c(C(F)(F)F)c2)C[C@@H](c2ccc3c(c2)OCO3)C1,-12%,i,i,-11%,4%
O=C(NCc1ccccc1)C1Cc2c(-c3ccc4c(c3)OCO4)ccnc2O1 (stereo not drawn),x,1.2µM*,0.82µM*,x,x
COC(=O)/C(N=Nc1cccc(C(F)(F)F)c1)=C(\C)O,4%,5.8µM*,u,1%,3%
CC1(C)CC(N2CCCC2)=CC(=[N+]2CCCCC2)C1,1.2µM*,i,5.2µM*,3%,u
COc1ccccc1CNC(=O)C1(C)Oc2cccnc2NC1=O (stereo not drawn),0%,i,i,-1%,-1%
NC(=O)c1ccsc1NC(=O)c1ccc([N+](=O)[O-])o1,14%,u,u,u,3.7µM*
SMILES,ELG1 DNA repair,KB-V1 cytotox,KB-3-1 tox,SW480 rereplic,MCF10A rerep
CC1(C)Cc2nc3sc4c(SCC(=O)NCc5ccco5)ncnc4c3cc2CO1,u,u,4.6µM*,3.3µM*,3.3µM*
COc1ccc(NS(=O)(=O)c2cccc(NC(=O)c3ccc(S(=O)(=O)N4CCCCCC4)cc3)c2)cc1,u,u,21µM*,-3%,u
C#Cc1cccc(C(=O)N2CCCC(C(=O)c3ccc(OC)cc3C)C2)c1 (stereo not drawn),-4%,u,i,1%,11%
CC(C)CNS(=O)(=O)c1ccc(CCC(=O)NC2CCCC2)cc1,-2%,i,i,-61%,1µM*
Cc1ccc([C@@H]2CC(=O)[C@@H]3CN(S(=O)(=O)c4ccc(C)cc4)[C@H](c4ccc(Cl)cc4)C[C@@H]3N2S(=O)(=O)c2ccc(C)cc2)cc1,x,u,i,x,x
Cc1cnc2c(N)cc(C)c(C)c2c1,x,i,i,x,x
CCOCCCNc1nc2c(c(=O)[nH]c(=O)n2C)n1CCCc1ccccc1,-5%,i,i,-7%,-2%
CCOC(=O)N1CCC(NS(=O)(=O)c2ccc(C)cc2)CC1,u,i,i,-3%,1%
Cc1ccc(S(=O)(=O)N(C)c2ccc(OC(=O)c3ccc(N4CCCC4=O)cc3)cc2)cc1,0%,i,i,3%,1%
COc1ccc(CCN=C(N)NS(=O)(=O)c2ccc(F)cc2)cc1OC,-7%,i,i,-10%,0%
CN(C)CCNC(=O)Cn1nc(N2CCN(c3ccccc3)CC2)ccc1=O,x,i,i,x,x
Cc1ccccc1S(=O)(=O)Cc1ccc(C(=O)N2CCN(c3cccc(C)c3C)CC2)o1,7.3µM*,5.8µM*,5.2µM*,4.1µM*,2.3µM*
O=C(Nc1ccc(S(=O)(=O)N2CCCC2)cc1)c1ccc(F)cc1,x,i,i,-1%,1%
O=C(Nc1ccc(Cl)cc1)NC1CCCCC1,u,i,i,-1%[9.22 µM],0%
O=C(N/N=C/c1ccc2c(c1)OCO2)c1cc(-c2ccncc2)nc2ccccc12,-24%,i,5.8µM*,16µM*,5.8µM*
O=C(NCCCCO)c1ccc2c3c(cccc13)CC2,8%,i,i,-5%,-5%
CCOc1ccc(Oc2ccccc2NC(=O)CSCC(=O)Nc2cc(C)on2)cc1,21%,u,u,0%,20%
CCn1c(-c2cc(-c3ccc(OC(C)C)cc3)nc3ccccc23)n[nH]c1=S,u,i,i,8%,17%
CCOP(=O)(OCC)C(Cc1ccc(OC)c(OC)c1)N=C(c1ccccc1)c1ccccc1 (stereo not drawn),x,15µM*,i,x,x
C=C(C)CN=C1SC(C(=O)Nc2sc3c(c2C(=O)OC)CCC3)C(N)=C1C(N)=O (stereo not drawn),0%,9.2µM*,u,u,4.1µM*
C/C(=N\NC(=S)Nc1ccc(C)c(C)c1)c1ccc(N2CCOCC2)cc1,23µM*,i,i,-8%,u
CCCc1nnc(-c2cc(OC)c(OC)c(OC)c2)o1,2%,i,i,-10%,14%

# Assay outcomes (PubChem)
